Results taken from PubChem BioAssay.
Activity calls are given as the source filed them.

Legend:
[1] = E. coli DRC41 culture turbidity changes, primary screen, E. coli filamentation inducer project, strain DRC41, OD650, 48 h (AID 1152);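 further: E. coli MC1000 strain DRC41 lacking acrAB efflux pump and sulA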; settings: E. coli DRC41 (acrAB sulA), higher = more signal, called active from +8 up or from −8 down
[2] = small-molecule binders of probe aLefty1, primary screen, biochemical, small-molecule microarray, 635/667 nm fluorescence (AID 1153); settings: higher = more signal;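 further: score merges spot fluorescence with signal-to-noise ratio from the scanned slide images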
[3] = PSAC antagonists in infected red cells, primary screen, cell-based, P. falciparum Indochina, OD700, 1 h (AID 1154); settings: P. falciparum Indochina infected RBC osmotic lysis, higher = more signal, called active from +8 up or from −8 down
[4] = PSAC antagonists in infected red cells, primary screen, cell-based, P. falciparum Indochina, OD700, 2 h (AID 1155);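 further: lysis reports solute entry through the parasite surface anion channel PSAC; channel blockers reduce lysis of infected cells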; settings: P. falciparum Indochina infected erythrocytes, osmotic lysis OD700; higher = more signal, called active from +8 up or from −8 down
[5] = osmotic lysis modulators in infected erythrocytes, primary screen, PSAC antagonist project, cell-based, P. falciparum Indochina, OD700, 3 h (AID 1156); settings: higher = more signal, called active from +8 up or from −8 down
[6] = PSAC antagonists in infected red cells, primary screen, cell-based, P. falciparum Indochina, OD700, 18 h (AID 1157); settings: P. falciparum Indochina infected erythrocytes, osmotic lysis OD700, 18 h; higher = more signal, called active from +8 up or from −8 down
[7] = modulators of S6 phosphorylation in cells, primary screen, cell-based, A549, cytoblot, luminescence, serum-stimulated (AID 1158); settings: A549 phospho-S6 cytoblot, 5 h, higher = more signal;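 further: serum-stimulated A549 lung adenocarcinoma cells; signal is phosphorylated S6 detected by cytoblot immunostaining with HRP secondary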
[8] = target: NADPH oxidase 2 (Homo sapiens) (UniProt P04839); experiment: NOX2-dependent H2O2 signal modulators, primary screen, NOX inhibitor project, cell-based, HEK293-NOX2, PMA-stimulated, Amplex Red fluorescence (AID 1159); settings: 45 min, higher = more signal, called active from +8 up or from −8 down; further: test concentration not given here
Sequence of NADPH oxidase 2 (Homo sapiens) (P04839 whole entry, looked up): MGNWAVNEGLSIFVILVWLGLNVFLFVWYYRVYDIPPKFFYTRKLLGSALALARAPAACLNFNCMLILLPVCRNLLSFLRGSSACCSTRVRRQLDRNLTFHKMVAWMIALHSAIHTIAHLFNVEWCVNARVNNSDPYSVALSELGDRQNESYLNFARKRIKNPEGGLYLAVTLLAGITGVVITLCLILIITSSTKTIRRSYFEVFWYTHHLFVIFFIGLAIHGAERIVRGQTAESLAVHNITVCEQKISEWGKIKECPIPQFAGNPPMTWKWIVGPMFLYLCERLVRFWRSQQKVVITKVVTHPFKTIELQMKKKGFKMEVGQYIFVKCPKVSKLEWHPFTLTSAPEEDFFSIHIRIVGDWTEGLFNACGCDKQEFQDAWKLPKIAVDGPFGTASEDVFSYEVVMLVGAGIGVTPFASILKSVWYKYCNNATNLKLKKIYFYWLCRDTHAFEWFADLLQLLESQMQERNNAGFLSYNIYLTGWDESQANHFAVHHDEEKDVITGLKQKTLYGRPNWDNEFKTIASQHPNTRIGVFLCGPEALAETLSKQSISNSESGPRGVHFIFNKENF

[9] = target: NADPH oxidase 4 (Homo sapiens) (UniProt Q9NPH5); experiment: NOX4-dependent H2O2 signal modulators, primary screen, NOX inhibitor project, cell-based, HEK293-NOX4, tetracycline-induced, Amplex Red fluorescence (AID 1160); settings: 45 min, higher = more signal, called active from +8 up or from −8 down
Sequence of NADPH oxidase 4 (Homo sapiens) (Q9NPH5 whole entry, looked up): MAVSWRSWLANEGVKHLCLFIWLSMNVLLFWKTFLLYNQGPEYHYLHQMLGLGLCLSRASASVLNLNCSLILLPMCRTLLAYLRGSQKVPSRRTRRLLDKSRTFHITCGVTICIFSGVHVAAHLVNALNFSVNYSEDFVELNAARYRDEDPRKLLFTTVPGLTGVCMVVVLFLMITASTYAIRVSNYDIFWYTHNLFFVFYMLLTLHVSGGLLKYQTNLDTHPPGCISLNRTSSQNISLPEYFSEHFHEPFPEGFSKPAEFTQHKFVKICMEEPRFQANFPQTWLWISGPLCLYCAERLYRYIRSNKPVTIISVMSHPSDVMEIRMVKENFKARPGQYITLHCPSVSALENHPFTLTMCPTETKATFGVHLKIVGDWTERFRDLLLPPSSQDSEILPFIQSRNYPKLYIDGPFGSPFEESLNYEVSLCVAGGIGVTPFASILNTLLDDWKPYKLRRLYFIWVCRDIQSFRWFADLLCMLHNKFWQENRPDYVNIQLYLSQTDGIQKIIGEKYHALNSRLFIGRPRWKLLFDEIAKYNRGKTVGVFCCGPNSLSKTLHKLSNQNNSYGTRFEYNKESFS

[10] = target: NADPH oxidase 5 (Homo sapiens) (UniProt Q96PH1); experiment: NOX5-dependent H2O2 signal modulators, primary screen, NOX inhibitor project, cell-based, HEK293-NOX5, Amplex Red fluorescence (AID 1161); settings: HEK293-NOX5, ionomycin, 45 min, higher = more signal
Sequence of NADPH oxidase 5 (Homo sapiens) (Q96PH1 whole entry, looked up): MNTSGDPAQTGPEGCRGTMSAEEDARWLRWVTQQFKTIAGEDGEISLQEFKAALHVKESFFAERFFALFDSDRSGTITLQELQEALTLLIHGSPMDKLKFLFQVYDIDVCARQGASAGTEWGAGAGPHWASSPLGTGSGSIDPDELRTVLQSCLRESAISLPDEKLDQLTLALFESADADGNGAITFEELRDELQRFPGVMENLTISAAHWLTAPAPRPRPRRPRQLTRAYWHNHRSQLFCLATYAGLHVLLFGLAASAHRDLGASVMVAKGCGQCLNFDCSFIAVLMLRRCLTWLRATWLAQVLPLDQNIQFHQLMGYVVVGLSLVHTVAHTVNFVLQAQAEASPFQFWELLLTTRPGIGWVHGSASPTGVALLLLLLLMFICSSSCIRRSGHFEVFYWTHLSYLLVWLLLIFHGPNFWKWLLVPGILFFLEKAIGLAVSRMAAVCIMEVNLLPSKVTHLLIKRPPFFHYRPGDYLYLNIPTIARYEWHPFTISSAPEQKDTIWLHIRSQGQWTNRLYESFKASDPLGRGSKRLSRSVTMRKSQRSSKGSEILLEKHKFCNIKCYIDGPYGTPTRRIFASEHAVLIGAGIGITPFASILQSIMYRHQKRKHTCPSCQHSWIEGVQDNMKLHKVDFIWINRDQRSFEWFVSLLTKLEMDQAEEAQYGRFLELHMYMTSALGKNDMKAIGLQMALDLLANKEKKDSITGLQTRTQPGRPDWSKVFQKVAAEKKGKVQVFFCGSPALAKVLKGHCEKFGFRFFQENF

[11] = A549 cell viability effects, profiling panel, calcein-AM fluorescence, 48 h, basal (AID 1162); settings: higher = more signal; further: test concentration not given here
[12] = adipocyte viability effects, profiling panel, cell-based, 3T3-L1 adipocytes, calcein-AM fluorescence, 48 h, basal (AID 1163); settings: 3T3-L1 adipocytes viability, higher = more signal; further: test concentration not given here
[13] = HepG2 cell viability effects, profiling panel, calcein-AM fluorescence, 48 h, basal (AID 1164); settings: higher = more signal; further: test concentration not given here
[14] = MM1S cell viability effects, profiling panel, calcein-AM fluorescence, 48 h, basal (AID 1165); settings: higher = more signal;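 further: viability of MM1S multiple myeloma cells under basal unstimulated conditions; test concentration not given here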
[15] = basal RPMI8226 viability, no added stimulus, profiling panel, cell-based, calcein-AM fluorescence, 48 h, PK04 Diversity Set (AID 1166); settings: RPMI8226 myeloma viability, higher = more signal;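 further: cells grown under basal conditions without added stimulus; test concentration not given here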
[16] = basal HepG2 mitochondrial membrane potential changes, profiling panel, cell-based, JC-1 fluorescence, 24 h, 100 nL compound (AID 1167); settings: higher = more signal; further: test concentration not given here
[17] = basal 3T3-L1 adipocyte mitochondrial potential changes, profiling panel, cell-based, JC-1 fluorescence, 3T3-L1 adipocytes, 24 h, 100 nL compound (AID 1168); settings: JC-1 mitochondrial fluorescence, higher = more signal, called active from +8 up or from −8 down; further: test concentration not given here
[18] = basal RPMI8226 mitochondrial membrane potential changes, profiling panel, cell-based, JC-1 fluorescence, 24 h, 100 nL compound (AID 1169); settings: RPMI8226 myeloma, JC-1 mitochondrial potential fluorescence, higher = more signal; further: test concentration not given here
[19] = basal MM1S mitochondrial membrane potential changes, profiling panel, cell-based, JC-1 fluorescence, 24 h, 100 nL compound (AID 1170); settings: higher = more signal; further: test concentration not given here
[20] = A549 lung cancer cell viability effects, profiling panel, resazurin fluorescence, 24 h, PK04 Diversity Set (AID 1171); settings: higher = more signal, called active from +8 up or from −8 down; further: test concentration not given here

| SMILES | z-score [1] | composite z-score [2] | z-score [3] | z-score [4] | z-score [5] | z-score [6] | z-score [7] | z-score [8] | z-score [9] | z-score [10] | z-score [11] | z-score [12] | z-score [13] | z-score [14] | z-score [15] | z-score [16] | z-score [17] | z-score [18] | z-score [19] | z-score [20] |
| --- | --- | --- | --- | --- | --- | --- | --- | --- | --- | --- | --- | --- | --- | --- | --- | --- | --- | --- | --- | --- |
| CCOC(=O)C1=CC[C@@H](c2ccccc2C(F)(F)F)N(S(=O)(=O)c2ccc(C)cc2)C1 | -0.007 (inactive) | 0.743 | 0.565 (inactive) | -0.555 (inactive) | -0.892 (inactive) | -1.92 (inactive) | 0.39 | 0.17 (inactive) | -0.742 (inactive) | -0.836 | -0.82 | 0.605 | 1.31 | -0.925 | -1.28 | 2.51 | 0.0742 (inactive) | -0.226 | -0.435 | -1.27 (inactive) |
| CCOC(=O)C[C@H]1[C@H](OC(=O)c2ccc(C(=O)c3ccccc3)cc2)[C@@H](NC(=O)c2ccc3ccccc3c2)c2cc(OCCCO)ccc2N1C(=O)c1ccccc1 | -0.558 (inactive) | -0.0134 | 0.137 (inactive) | -0.0012 (inactive) | -0.97 (inactive) | 0.189 (inactive) | -0.357 | 0.311 (inactive) | 0.945 (inactive) | 1.06 | -0.0566 | 0.202 | -0.458 | 0.0736 | -0.602 | -0.245 | -1.1 (inactive) | 0.314 | 0.184 | -0.412 (inactive) |
| COCC(=C=CC[C@H](O)c1ccc(OCCO)cc1)C[C@H](O)COCc1ccccc1 | 1.19 (inactive) | 0.179 | 16.5 (active) | 1.61 (inactive) | 0.103 (inactive) | -0.749 (inactive) | 0.974 | -1.6 (inactive) | -0.65 (inactive) | -2.52 | 0.542 | 1.24 | 0.115 | -0.26 | 0.249 | 1.07 | -0.801 (inactive) | -0.245 | -0.748 | 0.925 (inactive) |
| C=CCN1C(=O)[C@@]2(O[C@@H](CCO)[C@H]([Si](C)(C)c3ccc(OC)cc3)[C@H]2C)c2cc(N3C(=O)c4ccccc4Oc4ccccc43)ccc21 | 1.88 (inactive) | -0.147 | 24.4 (active) | 8.39 (active) | 0.332 (inactive) | 2.07 (inactive) | 0.502 | -0.946 (inactive) | 0.757 (inactive) | -0.54 | -3.02 | -0.428 | -4.76 | -2.94 | -4.12 | -2.97 | 1.07 (inactive) | -1.1 | -2.33 | -4.55 (inactive) |
| CC(C)(C)OC(=O)CC[C@]1(C(=O)N2CCOCC2)N=C(c2ccc(OCCCO)cc2)O[C@H]1c1ccccc1 | 1.12 (inactive) | 0.0468 | 22.9 (active) | 5.18 (inactive) | 1.05 (inactive) | 0.815 (inactive) | -0.208 | -0.291 (inactive) | -0.457 (inactive) | -0.474 | 0.134 | 0.233 | 1.01 | 1.38 | 0.0928 | 0.839 | 0.453 (inactive) | 0.0149 | -0.703 | -0.743 (inactive) |
| COCCOC(=O)N1C(=O)[C@@]2(c3cc(C#CC4(O)CCCCCC4)ccc31)[C@H](C(N)=O)[C@H]1C(=O)O[C@H](c3ccccc3)[C@H](c3ccccc3)N1[C@@H]2c1ccc(O)cc1 | -0.342 (inactive) | -0.0186 | 1.7 (inactive) | -0.269 (inactive) | 2.21 (inactive) | -0.125 (inactive) | -0.0551 | 0.649 (inactive) | 0.547 (inactive) | 0.85 | 1.47 | 0.521 | 0.412 | -2.88 | -3.95 | -0.0298 | -0.62 (inactive) | -0.522 | -1.25 | 0.394 (inactive) |
| COCCCNC(=O)[C@]1(Cc2ccccc2CN=[N+]=[N-])N=C(c2ccc(OCCCO)cc2)O[C@@H]1c1ccccc1 | 0.65 (inactive) | -0.184 | 26.2 (active) | 15.5 (active) | 1.28 (inactive) | 0.178 (inactive) | 1.64 | -1.94 (inactive) | -0.52 (inactive) | -1.46 | -1.36 | 0.503 | -0.79 | -2.62 | -4.24 | -0.194 | 0.48 (inactive) | -1.15 | -1.11 | 0.28 (inactive) |
| CN1C(=O)C2C=CC(C(O)c3c(F)cccc3Cl)N(Nc3ccccc3)C2C1=O (stereo not given) | -1.32 (inactive) | 0.277 | 0.32 (inactive) | 0.733 (inactive) | -0.108 (inactive) | 1.12 (inactive) | -0.809 | -2.08 (inactive) | -4.96 (inactive) | -2.51 | -0.635 | -0.924 | -1.18 | 0.161 | -1.42 | -1.4 | -0.144 (inactive) | -0.725 | 0.302 | -0.31 (inactive) |
| COC(=O)c1c(CC[C@@H](CO)NC(=O)N[C@H](Cn2cc(-c3ccccc3C)nn2)C(C)C)oc(C(C)=O)c1C(=O)OC | 0.206 (inactive) | -0.112 | 0.791 (inactive) | -0.0484 (inactive) | 1.56 (inactive) | -0.52 (inactive) | 1.29 | -3.2 (inactive) | -2.16 (inactive) | -1.77 | -0.657 | 1.55 | 0.308 | -0.759 | -0.607 | -0.24 | 0.37 (inactive) | -0.353 | -1.27 | -1.26 (inactive) |
